According to PubChem BioAssay (Tox21):
Results filed as inconclusive are left out. Activity calls are given as the source filed them. Unless noted, the call rests on the fitted dose curve; in most records, active means well fitted curve in the direction sought with a large enough effect in the repeat runs; inconclusive means weak or mixed curves; inactive means no such curve, though single readings can be large; an effect the other way counts as inactive or inconclusive.

Columns and labels:
[1] = target: Peroxisome proliferator-activated receptor gamma (Homo sapiens) (UniProt P37231); experiment: qHTS assay to identify small molecule agonists of the peroxisome proliferator-activated receptor gamma (PPARg) signaling pathway (AID 743094; active means well fitted activation curve with a large enough effect in the signal ratio in the repeat runs, not every such curve was filed as active; the % refers to the signal ratio)
Chain of Peroxisome proliferator-activated receptor gamma (Homo sapiens) (P37231 whole entry, looked up): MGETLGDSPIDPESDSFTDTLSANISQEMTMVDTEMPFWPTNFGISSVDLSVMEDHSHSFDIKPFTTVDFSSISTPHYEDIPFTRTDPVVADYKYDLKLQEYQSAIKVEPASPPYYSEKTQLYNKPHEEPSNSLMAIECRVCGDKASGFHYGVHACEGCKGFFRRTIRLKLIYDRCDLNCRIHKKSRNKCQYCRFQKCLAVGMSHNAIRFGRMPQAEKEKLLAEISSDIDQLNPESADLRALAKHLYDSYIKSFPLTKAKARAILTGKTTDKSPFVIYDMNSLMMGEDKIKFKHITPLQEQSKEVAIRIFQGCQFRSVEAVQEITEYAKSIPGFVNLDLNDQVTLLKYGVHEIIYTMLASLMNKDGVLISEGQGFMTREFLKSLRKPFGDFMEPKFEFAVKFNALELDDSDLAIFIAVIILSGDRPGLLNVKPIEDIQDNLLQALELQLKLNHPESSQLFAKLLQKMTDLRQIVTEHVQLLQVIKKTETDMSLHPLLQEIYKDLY
Procedure, shortened: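 Cell-based bla reporter, HEK293H background, PPARg-driven UAS. Pre-incubation 5 h, 37C, 5% CO2. Compound 17 h, 37C. Substrate 1 h RT; fluorescence.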

[2] = target: Peroxisome proliferator-activated receptor gamma (Homo sapiens) (UniProt P37231); experiment: qHTS assay to identify small molecule antagonists of the peroxisome proliferator-activated receptor gamma (PPARg) signaling pathway (AID 743191; calls by dose curve; further: series mostly up to about 63 µM; nearly all actives have a fitted effect of over 30% in size)
Procedure, shortened: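 GeneBLAzer PPARg UAS-bla HEK293H cells, 5 h post-plating, exposed to compounds 17 h at 37C. LiveBLAzer B/G FRET substrate added for 1 h at room temperature; beta-lactamase reporter read by fluorescence intensity.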

[3] = qHTS assay to identify small molecule antagonists of the peroxisome proliferator-activated receptor gamma (PPARg) signaling pathway - cell viability counter screen (AID 743194); further: nearly all actives have a fitted effect of over 55% in size
Procedure, shortened: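 Cytotoxicity counter screen in PPARg-bla HEK293H cells, same wells as reporter assay. Compounds plus 50 nM rosiglitazone (final) for 17 h at 37 C, then viability read by CellTiter-Glo luminescence.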

[4] = qHTS assay for small molecule agonists of the antioxidant response element (ARE) signaling pathway (AID 743202; active means well fitted activation curve with a large enough effect in the signal ratio in the repeat runs, not every such curve was filed as active; the % refers to the signal ratio; further: potency means the concentration at half of the fitted maximal effect)
Procedure, shortened: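 HepG2 ARE-bla cells; 16 h treatment at 37 C; FRET-based beta-lactamase fluorescence read after 2 h substrate incubation at room temperature.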

[5] = qHTS assay for small molecule agonists of the antioxidant response element (ARE) signaling pathway - cell viability counter screen (AID 743203; calls by dose curve; further: nearly all actives have a fitted effect of over 55% in size)
Procedure, shortened: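 Measured in the same wells as the beta-lactamase ARE reporter, this read-out is CellTiter-Glo luminescence from HepG2 ARE-bla cells given compounds for 16 hrs.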

[6] = qHTS assay to identify small molecule agonists of the peroxisome proliferator-activated receptor delta (PPARd) signaling pathway - cell viability counter screen (AID 743211); further: nearly all actives have a fitted effect of over 55% in size; further: potency means the concentration at half of the fitted maximal effect
Procedure, shortened: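 Multiplexed format: after the 2 h room-temperature LiveBLAzer B/G FRET step, CellTiter-Glo was added to the same wells. Luminescence after 30 min gave cell viability; compound exposure was 17 h at 37C.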

[7] = target: Peroxisome proliferator-activated receptor delta (Homo sapiens) (UniProt Q03181); experiment: qHTS assay to identify small molecule agonists of the peroxisome proliferator-activated receptor delta (PPARd) signaling pathway (AID 743212; calls by dose curve)
Chain of Peroxisome proliferator-activated receptor delta (Homo sapiens) (Q03181 whole entry, looked up): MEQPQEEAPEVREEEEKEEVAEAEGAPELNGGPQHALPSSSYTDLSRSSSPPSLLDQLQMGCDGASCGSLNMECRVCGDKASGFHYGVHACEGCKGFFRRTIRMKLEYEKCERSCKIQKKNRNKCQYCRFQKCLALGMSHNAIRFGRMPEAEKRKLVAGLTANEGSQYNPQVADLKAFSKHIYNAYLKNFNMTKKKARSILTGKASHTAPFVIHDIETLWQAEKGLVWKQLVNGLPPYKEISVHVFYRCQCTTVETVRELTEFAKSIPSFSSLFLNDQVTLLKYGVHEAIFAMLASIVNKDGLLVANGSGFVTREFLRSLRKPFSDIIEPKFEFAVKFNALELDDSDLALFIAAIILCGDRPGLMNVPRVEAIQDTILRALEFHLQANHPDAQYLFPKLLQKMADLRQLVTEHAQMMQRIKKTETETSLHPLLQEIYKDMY
Procedure, shortened: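 Tox21 library screened in GeneBLAzer PPARd UAS-bla HEK293H cells. After compound treatment at 37 C, a FRET-based beta-lactamase substrate was applied for 2 h and fluorescence recorded.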

[8] = qHTS assay to identify small molecule antagonists of the peroxisome proliferator-activated receptor delta (PPARd) signaling pathway - cell viability counter screen (AID 743213); further: nearly all actives have a fitted effect of over 50% in size; further: potency means the concentration at half of the fitted maximal effect
Procedure, shortened: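 Cytotoxicity counter screen: CellTiter-Glo luminescence read 30 min after addition, in the same wells as the reporter assay. There, PPARd UAS-bla HEK293H cells (3000/well) were treated 17 h at 37 C with compound and 300 nM L165041.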

[9] = target: Peroxisome proliferator-activated receptor delta (Homo sapiens) (UniProt Q03181); experiment: qHTS assay to identify small molecule antagonists of the peroxisome proliferator-activated receptor delta (PPARd) signaling pathway (AID 743215; active means well fitted inhibition curve with a large enough effect in the signal ratio in the repeat runs, not every such curve was filed as active; the % refers to the signal ratio;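 further: cells stimulated with agonist L165041 at 300 nM final during compound exposure; series mostly up to about 62 µM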)
Procedure, shortened: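 Fluorescence from cleaved LiveBLAzer B/G FRET substrate (2 h, room temperature) reports PPARd-driven beta-lactamase in HEK293H UAS-bla cells. Cells had been treated 17 h at 37 C with compound plus 300 nM final L165041.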

[10] = target: Bile acid receptor (Homo sapiens) (UniProt Q96RI1); experiment: qHTS assay to identify small molecule antagonists of the farnesoid-X-receptor (FXR) signaling pathway (AID 743217; active means well fitted inhibition curve with a large enough effect in the signal ratio in the repeat runs, not every such curve was filed as active; the % refers to the signal ratio)
Chain of Bile acid receptor (Homo sapiens) (Q96RI1 whole entry, looked up): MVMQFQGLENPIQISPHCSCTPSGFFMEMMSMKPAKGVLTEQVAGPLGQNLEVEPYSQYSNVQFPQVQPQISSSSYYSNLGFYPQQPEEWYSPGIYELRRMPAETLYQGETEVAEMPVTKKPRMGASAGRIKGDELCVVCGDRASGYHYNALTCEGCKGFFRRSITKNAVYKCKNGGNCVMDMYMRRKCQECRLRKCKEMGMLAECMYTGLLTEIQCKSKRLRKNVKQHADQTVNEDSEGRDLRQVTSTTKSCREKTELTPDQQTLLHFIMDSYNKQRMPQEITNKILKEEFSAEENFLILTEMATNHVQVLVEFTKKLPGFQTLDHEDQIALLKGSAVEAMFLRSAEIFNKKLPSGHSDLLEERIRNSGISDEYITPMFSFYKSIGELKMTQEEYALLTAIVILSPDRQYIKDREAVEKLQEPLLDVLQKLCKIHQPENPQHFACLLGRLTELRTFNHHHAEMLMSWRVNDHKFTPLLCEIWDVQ
Procedure, shortened: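 FRET fluorescence after 2 h room-temperature LiveBLAzer loading gives the readout. Prior step: FXR-bla HEK 293T cells, seeded and incubated 5 h, received test compounds plus 50 uM final CDCA for 16 h at 37 °C.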

[11] = qHTS assay to identify small molecule agonists of the farnesoid-X-receptor (FXR) signaling pathway - cell viability counter screen (AID 743218); further: nearly all actives have a fitted effect of over 45% in size; further: potency means the concentration at half of the fitted maximal effect
Procedure, shortened: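 Readout: CellTiter-Glo luminescence, 30 min RT, multiplexed after the FXR-bla FRET reading. HEK 293T FXR-UAS-bla cells received compound 5 h post-plating and were incubated 16 h at 37 C.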

[12] = target: Bile acid receptor (Homo sapiens) (UniProt Q96RI1); experiment: qHTS assay to identify small molecule agonists of the farnesoid-X-receptor (FXR) signaling pathway (AID 743220; active means well fitted activation curve with a large enough effect in the signal ratio in the repeat runs, not every such curve was filed as active; the % refers to the signal ratio)
Procedure, shortened: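 FXR-UAS-bla HEK 293T cells carrying a UAS-driven beta-lactamase reporter were plated for 5 h at 37C/5% CO2, then exposed to DMSO-dissolved Tox21 10K compounds for 16 h at 37C. A LiveBLAzer B/G FRET substrate was loaded for 2 h at room temperature before fluorescence reading.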

[13] = qHTS assay to identify small molecule antagonists of the farnesoid-X-receptor (FXR) signaling pathway - cell viability counter screen (AID 743221; active means well fitted cell-killing curve with a large enough effect in the repeat runs, not every such curve was filed as active; further: nearly all actives have a fitted effect of over 50% in size)
Procedure, shortened: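 CellTiter-Glo, 30 min RT, luminescence; same wells as the LiveBLAzer FRET read. Cells: FXR-UAS-bla HEK 293T. Treatment: compound with chenodeoxycholic acid 50 uM final, 16 h at 37 C.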

[14] = target: Vitamin D3 receptor (Homo sapiens) (UniProt P11473); experiment: qHTS assay to identify small molecule agonists of the vitamin D receptor (VDR) signaling pathway (AID 743222; calls by dose curve)
Chain of Vitamin D3 receptor (Homo sapiens) (P11473 whole entry, looked up): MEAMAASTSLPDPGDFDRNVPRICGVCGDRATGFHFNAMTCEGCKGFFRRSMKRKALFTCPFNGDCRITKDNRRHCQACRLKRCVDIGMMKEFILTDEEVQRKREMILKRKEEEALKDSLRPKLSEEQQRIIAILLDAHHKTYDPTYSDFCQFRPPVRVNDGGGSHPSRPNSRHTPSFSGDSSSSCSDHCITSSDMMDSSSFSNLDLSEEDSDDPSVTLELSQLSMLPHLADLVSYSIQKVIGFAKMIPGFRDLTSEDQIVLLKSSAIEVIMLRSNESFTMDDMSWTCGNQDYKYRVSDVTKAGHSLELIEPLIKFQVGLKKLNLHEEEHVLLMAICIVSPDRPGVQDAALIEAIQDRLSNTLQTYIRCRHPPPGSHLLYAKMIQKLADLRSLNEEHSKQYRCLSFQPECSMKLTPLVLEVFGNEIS
Procedure, shortened: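 Following 4 h attachment at 37C, VDR-bla cells (2,000 per well) received DMSO-dissolved compounds or controls. After 16 h incubation, LiveBLAzer B/G FRET substrate was added and fluorescence read 2 h later at room temperature.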

[15] = target: Vitamin D3 receptor (Homo sapiens) (UniProt P11473); experiment: qHTS assay to identify small molecule antagonists of the vitamin D receptor (VDR) signaling pathway (AID 743223; active means well fitted inhibition curve with a large enough effect in the signal ratio in the repeat runs, not every such curve was filed as active; the % refers to the signal ratio)
Procedure, shortened: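 After VDR-bla cells are plated and left 4 h at 37C, DMSO-dissolved compounds and 3 nM (final) calcitriol agonist are added. Incubation continues 16 h at 37C; FRET beta-lactamase substrate then develops 2 h at room temperature.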

[16] = qHTS assay to identify small molecule agonists of the vitamin D receptor (VDR) signaling pathway - cell viability counter screen (AID 743224); further: nearly all actives have a fitted effect of over 50% in size; further: potency means the concentration at half of the fitted maximal effect
Procedure, shortened: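 In parallel with the bla FRET readout, cytotoxicity toward VDR-bla cells after 16 h compound exposure was assessed by CellTiter-Glo, with luminescence recorded after a 30 min room-temperature incubation.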

[17] = qHTS assay for small molecule activators of the heat shock response signaling pathway - cell viability counter screen (AID 743209); further: nearly all actives have a fitted effect of over 50% in size
Procedure, shortened: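 Same-well multiplex: after 2.5 h room-temperature incubation with LiveBLAzer B/G substrate and fluorescence reading, CellTiter-Glo reagent was added to HSE-bla HeLa cells that had received compound for 5 h at 37 C; luminescence read after 30 min.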

[18] = qHTS assay for small molecule activators of the heat shock response signaling pathway (AID 743210; active means well fitted activation curve with a large enough effect in the signal ratio in the repeat runs, with a control signal flat, not every such curve was filed as active; the % refers to the signal ratio;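 further: HeLa cells with beta-lactamase reporter driven by heat shock elements; series mostly up to about 63 µM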)
Procedure, shortened: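 Following overnight attachment, HSE-bla HeLa cells received test compounds for 5 h at 37 C; beta-lactamase activity was then detected via FRET substrate fluorescence.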

[19] = qHTS assay to identify small molecule that activate the aryl hydrocarbon receptor (AhR) signaling pathway - cell viability counter screen (AID 743086);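 further: HepG2 liver cells carrying the AhR DRE luciferase reporter; series mostly up to about 70 µM; nearly all actives have a fitted effect of over 45% in size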
Procedure, shortened: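 HepG2-AhR-luc (HG2L7.5c1) cells, 4000/well, treated 24 h at 37 C with compound; viability measured as CellTiter-Fluor fluorescence after 30 min in the same wells as the luciferase read.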

Measured: Potency

CO[C@H]1O[C@H](CO)[C@@H](O)[C@H](O)[C@H]1O
inactive: [1] | [2] | [3] | [4] | [5] | [6] | [7] | [8] | [9] | [10] | [11] | [12] | [13] | [14] | [15] | [16]

CCCC1C(CC)=CC(CC)=CN1c1ccccc1 (configuration not stated)
inactive: [1] | [2] | [3] | [17] | [18] | [7] | [8] | [9] | [10] | [11] | [12] | [13] | [14]
active: [4] 54.5 µM

CCOC(=O)[C@@H](C)Oc1ccc(Oc2nc3ccc(Cl)cc3o2)cc1
inactive: [1] | [3] | [17] | [18] | [6] | [8] | [12] | [13] | [14] | [15] | [16]

CCOCCn1c(C2CCN(CCc3ccc(C(C)(C)C(=O)O)cc3)CC2)nc2ccccc21
inactive: [3] | [4] | [5] | [17] | [18] | [6] | [7] | [10] | [11] | [12] | [13] | [14] | [15] | [16]

N#C/C(=C1/SC[C@@H](c2ccc(Cl)cc2Cl)S1)n1ccnc1
inactive: [19] | [3] | [17] | [18] | [6] | [8] | [11] | [13]

COC(=O)c1cc(Cl)ccc1NS(=O)(=O)C(F)(F)F
inactive: [2] | [3] | [4] | [5] | [17] | [18] | [6] | [8] | [10] | [11] | [12] | [13] | [16]

Nc1c(I)cc(I)c(C(=O)N(CCC(=O)O)c2ccccc2)c1I
inactive: [3] | [4] | [5] | [17] | [18] | [6] | [7] | [8] | [9] | [10] | [11] | [12] | [13] | [14] | [15] | [16]

CC(=O)N(c1onc(C)c1C)S(=O)(=O)c1ccc(N)cc1
inactive: [3] | [4] | [17] | [18] | [6] | [10] | [11] | [12] | [13] | [14] | [16]

NC(=O)Nc1ccc(Cl)c(Cl)c1
inactive: [1] | [3] | [17] | [6] | [7] | [8] | [9] | [10] | [11] | [12] | [13] | [14] | [15] | [16]

COc1ccc([C@@H]2Sc3ccccc3NC(=O)[C@@H]2O)cc1
inactive: [3] | [4] | [5] | [17] | [18] | [6] | [7] | [11] | [12] | [13] | [14] | [16]

O=C(O)c1cccnc1C(=O)O
inactive: [1] | [2] | [3] | [4] | [17] | [18] | [6] | [8] | [11] | [13] | [16]

C(=C\c1ccccc1)/CN1CCN(C(c2ccccc2)c2ccccc2)CC1
inactive: [19] | [5] | [17] | [12] | [13] | [14] | [15]
active: [6] 29.8 µM

CNCCCC1c2ccccc2C=Cc2ccccc21
active: [6] 10.6 µM | [8] 23.7 µM | [11] 23.7 µM | [16] 29.8 µM
inactive: [19] | [3] | [5] | [17] | [15]
